Compound activity (PubChem)
CYP2C9 inh = blockers of cytochrome P450 2C9 activity – biochemical, luminescence, ADME assay, primary screen; CYP2C9 Supersomes, luciferin-H conversion; inhibition, % at 5 µM; 96,000 compounds, 20% hits;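 active means blocking of liver enzyme CYP2C9 beyond about 50% at 5 µM, limit read from the data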
CYP2C19 activ = human CYP2C19 activators, primary screen, biochemical, luminescence; activation factor at 5 µM; recombinant CYP2C19, luciferin-H EGE luminescence; hits give high values; 0 = fully inhibited enzyme, 1 = untreated enzyme; AID 1025, 2008; Cytochrome P450 2C19 (Homo sapiens), P33261; 96,000 tested, under 10 active;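 active means activation factor of at least 2 at 5 µM in the primary screen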
Target sequence (P33261 whole entry, looked up): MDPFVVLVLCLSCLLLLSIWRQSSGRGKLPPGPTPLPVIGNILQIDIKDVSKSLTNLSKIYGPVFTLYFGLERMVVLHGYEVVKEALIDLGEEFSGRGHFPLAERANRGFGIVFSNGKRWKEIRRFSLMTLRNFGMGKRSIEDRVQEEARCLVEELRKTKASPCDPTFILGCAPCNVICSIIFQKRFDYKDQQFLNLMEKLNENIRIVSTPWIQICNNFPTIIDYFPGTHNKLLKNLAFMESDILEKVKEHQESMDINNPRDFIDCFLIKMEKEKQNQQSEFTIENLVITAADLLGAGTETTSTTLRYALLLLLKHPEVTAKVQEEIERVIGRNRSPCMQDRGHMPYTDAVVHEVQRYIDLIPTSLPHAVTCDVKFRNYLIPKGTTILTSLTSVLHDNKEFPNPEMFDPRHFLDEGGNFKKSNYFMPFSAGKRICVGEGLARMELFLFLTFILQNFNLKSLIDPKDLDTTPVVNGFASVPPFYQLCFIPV
CYP2C19 inh = blockers of cytochrome P450 2C19 activity – biochemical, luminescence, ADME assay, primary screen. P33261. CYP2C19 Supersomes, luciferin-H EGE luminescence, 30 min. inhibition, % at 5 µM. 96,000 compounds, 21% hits. AID 778, 2007;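 active means CYP2C19 inhibition above a set limit at 5 µM in the primary screen, cut at about 50% in these data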
CYP2C9 activ = human CYP2C9 activators, primary screen, biochemical, luminescence; Cytochrome P450 2C9 (Homo sapiens), P11712; recombinant CYP2C9, luciferin-H conversion; hits give high values; factor 1 = untreated enzyme, 0 = blocked; activation factor at 5 µM; 96,000 compounds, 1.4% hits;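 active means activation factor of 2 or more for CYP2C9 at a 5 µM dose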
Hits are given with their value; n = inactive. Compounds with a hit are over-represented: about 31% of the library has one in this group of screens.

SMILES | CYP2C9 inh | CYP2C19 activ | CYP2C19 inh | CYP2C9 activ
CCN(CC)c1nc(C)nc2c1cnn2CCc1ccccc1 | n | n | 97.2 | n
Cc1cc(C)n2c(Nc3ccc4c(c3)OCCO4)c(-c3ccc(C)o3)nc2n1 | n | n | n | n
O=S(=O)(c1ccc2ccccc2c1)N1CCCOC1 | n | n | n | 3.5
COc1cc(/C=N/NC(N)=S)ccc1OC(=O)c1ccc(C)cc1 | n | n | n | n
Cc1ccc2nsnc2c1S(=O)(=O)N1CCOCC1 | n | n | n | n
CCOc1ccc(N(CC(=O)O)S(=O)(=O)c2cccnc2)cc1 | n | n | n | n
Cc1cccc(NC(=O)CSc2nnnn2-c2cccnc2)c1 | n | n | n | n
Cc1ccc(-c2nc(CSCC(=O)NCCCN3CCOCC3)c(C)o2)cc1 | n | n | n | n
Cc1ccc(-c2noc(CNCCCN(C)C)n2)cc1 | n | n | n | n
CC(=O)Nc1ccc(NC(=O)CN2CCN(c3cccc(C(F)(F)F)c3)CC2)cc1 | n | n | n | n
CC1(C)Cc2c(sc3nc4n(c(=N)c23)CCC4)CO1 | n | n | n | n
C=CCn1c(SCc2c(F)cccc2Cl)nnc1-c1ccco1 | n | n | 96 | n
O=C(NC(c1ccccc1)c1ccccc1)C1CCCN(S(=O)(=O)c2cnc[nH]2)C1 (stereo unspecified) | 76 | n | n | n
Cc1noc(C)c1CSc1nnnn1-c1ccc(Cl)cc1 | 58 | n | 99 | n
Cc1ccc(NC(=O)CN(C)c2ccc(S(=O)(=O)N3CCN(C)CC3)cn2)cc1 | 56 | n | n | n
CCOC(=O)c1c(-c2ccsc2)csc1N | n | n | 62.6 | n
CN1CCc2nc(NC(=O)c3cccc(OC(F)F)c3)sc2C1 | n | n | n | n
O=C(Nc1ccc2c(c1)N(Cc1ccccc1)C(=O)c1ccccc1S2)NC1CC1 | 76.3 | n | 86.9 | n
COc1cc(OC)c(OC)cc1CN1CCc2ccccc2C1 | n | n | 52 | n
CCOC(=O)c1[nH]cc(-c2ccccc2)c1N1CCOCC1 | n | n | 93 | n
COc1cc2c(cc1OC)C(c1ccc(-c3ccc(Cl)c(Cl)c3)o1)=NCC2 | 94.8 | n | 82.9 | n
C=C(C)C1Cc2c(C)nn(-c3nc(C)cc(C)n3)c2C1 (stereo unspecified) | n | n | n | n
Cc1ccc(S(=O)(=O)N/N=C/c2cn(C)nc2C)cc1 | 64 | n | 51 | n
COc1ccccc1Nc1nc(-c2sc(NC(=O)c3ccc([N+](=O)[O-])cc3)nc2C)cs1 | 78 | n | n | n
CCn1c(C(=O)N2CCc3ccccc3C2)cc2sccc21 | n | n | 63 | n
SMILES | CYP2C9 inh | CYP2C19 activ | CYP2C19 inh | CYP2C9 activ
CNC(=O)c1sccc1S(=O)(=O)Cc1c(Cl)cccc1Cl | 53.7 | n | 87.3 | n
Cc1nc2scc(-c3ccccc3)c2c(=O)n1N | n | n | n | n
Cc1cc(N2CCN(c3cccc(C(F)(F)F)c3)CC2)n2ncnc2n1 | n | n | n | n
O=C(c1ccc(Cn2cc(Br)cn2)o1)N1N=C(C(F)F)CC1(O)C(F)F (stereo unspecified) | 93.4 | n | 73.6 | n
COc1ccc(-c2cn3cc(Cl)ccc3n2)cc1OC | 79 | n | 80 | n
C/C(Cn1nnc([N+](=O)[O-])n1)=N\NC(=O)c1ccc(Cl)c(Cl)c1 | n | n | n | n
CC(NCc1ccccc1)C1COc2ccccc2O1 (stereo unspecified) | n | n | 52 | n
Cc1ccc2cc(CN(Cc3cccs3)Cc3nnnn3CC3CCCO3)c(=O)[nH]c2c1 (stereo unspecified) | n | n | n | n
Cc1ccccc1-c1nnc(SCCOc2ccc3c(C)cc(=O)oc3c2)o1 | n | n | n | n
CCC(=O)Nc1cccc(C(=O)/C=C/c2cc(Br)ccc2OC)c1 | n | n | 62 | n
COc1ccc(NC(=O)C(C)NS(=O)(=O)c2ccccc2)cc1Cl (stereo unspecified) | n | n | 87 | n
CCOC(=O)c1sc2nc(NC(=O)C(C)(C)C)sc2c1C | n | n | n | n
CCN(CC)S(=O)(=O)c1ccc(NC2c3ccccc3C(=O)N2Cc2ccco2)cc1 (stereo unspecified) | 92 | n | n | n
COc1ccc(NC(=O)N2CCC(NC(=O)c3ccco3)CC2)cc1 | n | n | n | n
O=C(Nc1cc(C(F)(F)F)ccc1-n1cncn1)c1ccc(Cl)cc1 | n | n | 73.5 | n
CCCCCOC(=O)Cn1c(N2CCCCCC2)nc2c1c(=O)[nH]c(=O)n2C | n | n | n | n
O=C(Nc1ccccc1)N(CCN1CCOCC1)Cc1ccccc1F | 89 | n | 56 | n
O=S(=O)(c1ccccc1)c1nc(-c2ccccc2Cl)oc1NCCN1CCOCC1 | 77 | n | n | n
Cc1ccc(Cl)cc1NC(=O)CSC(N)=O | n | n | 72 | n
COc1ccccc1NC(=O)c1ccc(-c2ccc(Br)cc2)o1 | n | n | n | n
Cc1cc(Cl)ccc1OCC(=O)N1CCCCC1 | n | n | 87.5 | n
CCOC(=O)c1cc(-c2ccc(C)cc2)n(CC(=O)NCc2ccco2)c1C | 77 | n | 83 | n
CCCCN(C)CCn1c(=S)[nH]c2ccc(N3CCOCC3)cc2c1=O | n | n | n | n
CCN(CC)c1ccc(NC(=O)c2cccnc2)cc1 | n | n | n | n
COc1ccc(N2CCN(c3oc(COc4ccc(Cl)cc4)nc3C#N)CC2)cc1 | 50 | n | n | n
SMILES | CYP2C9 inh | CYP2C19 activ | CYP2C19 inh | CYP2C9 activ
CCN(CCNC(=O)C1CCCN(Cc2nc(-c3ccc(OC)cc3)oc2C)C1)c1ccccc1 (stereo unspecified) | 61 | n | 55 | n
CCCCn1c(SCC(=O)Nc2cc(C)on2)nnc1-c1ccco1 | n | n | n | n
CS(=O)(=O)Nc1ccc(C(=O)NCc2ccc3c(c2)OCO3)cc1 | n | n | n | n
C=CCn1c(SCC(=O)Nc2ncc(Cc3cc(Cl)ccc3Cl)s2)nnc1-c1ccncc1 | n | n | 56 | n
Cc1ccc(-c2nn(-c3ccccc3)c3[nH]c(=O)c(CNCCN(C)C)cc23)cc1 | n | n | n | n
CCn1c(CCNC(=O)c2cccs2)nnc1SCC(=O)NC1CCCCC1 | n | n | n | n
Cc1cc(C)n2cc(CSc3nnnn3-c3ccc(Cl)cc3)nc2n1 | n | n | n | 2.2
Cc1ccc(C2NC(=O)Cc3ccccc32)cc1 (stereo unspecified) | n | n | 65.1 | n
CCCCCCCCS(=O)c1sc2nc(C)cc(C)c2c1N (stereo unspecified) | 79 | n | 88 | n
CC1CCCN(c2nc3ccccc3nc2C(C#N)C(=O)OC2CCCCC2)C1 (stereo unspecified) | n | n | n | n
Cc1ccc2cc(CN(CCCO)S(=O)(=O)c3cccc4nsnc34)c(=O)[nH]c2c1 | 100 | n | n | n
N#C/C(=C\C1CC2C=CC1C2)c1nc2ccccc2[nH]1 (stereo unspecified) | n | n | n | n
CCOC(=O)c1cc(=O)n(Cc2ccccc2C)c2ccccc12 | n | n | n | n
CCN(CC)CC(O)COc1ccccc1C(=O)CCc1ccccc1 (stereo unspecified) | n | n | 59.5 | n
